Assay outcomes deposited in PubChem BioAssay by National Center for Advancing Translational Sciences (NCATS).
Pf growth 48h – inhibits P. falciparum growth in the first generation, 48 h | P. falciparum luciferase growth in erythrocytes, 48 h | Potency, µM (highest dose often 28.7 µM), inactives show top-dose activity change, negative = inhibition, most hits filed as inhibitors | 310,000 tested, 5.9% active; further: on the % scale 0 is the no-effect control and ±100 the full control effect
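Here the parasites carry a stable luciferase gene and grow inside erythrocytes in Albumax-based RPMI medium with compound for one erythrocytic cycle. Activity is scored as loss of luminescent signal.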
Pf growth 96h – P. falciparum growth inhibition at 96 hours; P. falciparum luciferase reporter growth, 96 h; Potency, µM (highest dose often 28.7 µM), without a hit: top-dose activity change, negative = inhibition, usual class: inhibitors; 320,000 tested, 6.9% active; AID 504834; further: on the % scale 0 is the no-effect control and ±100 the full control effect
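Two parasite generations (96 h, 37 C, 5% CO2) of compound exposure in infected erythrocytes (0.05% parasitemia, 2% hematocrit). Luciferase-reporter P. falciparum; decreased luminescence indicates inhibited growth, aimed at apicoplast-acting delayed death.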
AmpC inh no detg – AmpC beta-lactamase inhibition without detergent; P00811; AmpC nitrocefin hydrolysis, absorbance 480 nm, 0.0001% Triton; Potency, µM (highest dose often 57.1 µM), for inactives: top-dose activity change, negative = inhibition, hits mostly inhibitors; 330,000 tested, 0.52% active; AID 485341;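 further: plate controls were no compound for no effect and no enzyme for full effect; nearly all actives have a fitted effect of over 20% in size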
Target sequence (P00811 whole entry, looked up): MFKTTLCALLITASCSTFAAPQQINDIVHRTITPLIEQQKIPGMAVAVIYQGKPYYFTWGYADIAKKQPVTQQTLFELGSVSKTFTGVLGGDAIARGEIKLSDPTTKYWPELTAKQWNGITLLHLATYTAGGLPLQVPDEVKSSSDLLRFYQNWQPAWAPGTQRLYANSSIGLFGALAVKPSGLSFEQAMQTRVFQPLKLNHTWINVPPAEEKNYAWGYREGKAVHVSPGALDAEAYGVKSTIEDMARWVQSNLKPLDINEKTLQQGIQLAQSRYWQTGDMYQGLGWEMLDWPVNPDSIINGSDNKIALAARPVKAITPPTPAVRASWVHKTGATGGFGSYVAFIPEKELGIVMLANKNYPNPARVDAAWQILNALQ
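20 mM phosphate pH 7.0 + 0.01% (detergent screen) or 0.0001% Triton X-100; 5.3 nM AmpC reagent; cpd preinc 15 min RT; nitrocefin (800 uM stock) to start; A480 q20 s × 4 min; Activity was normalised to no-enzyme and no-compound control wells.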
SARS PLpro yeast – SARS-CoV PLP inhibition in yeast. S. cerevisiae expressing SARS-CoV PLpro, growth rescue. AID 485353. 330,000 tested, 0.19% active. Potency, µM (doses to about 32.9 µM), for inactives: at the top dose activity, positive = growth rescue, actives largely listed as activators; calls by dose curve; further: 0% is about no effect; nearly all actives have a fitted effect of over 55% in size
AmpC detergent – inhibitors of E. coli AmpC beta-lactamase with detergent. P00811. Potency, µM (highest dose often 114 µM), inactives show top-dose activity change, negative = inhibition, most hits filed as inhibitors. AmpC hydrolysis of nitrocefin, absorbance 480 nm, 0.01% Triton. 370,000 tested, 0.041% active;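 further: 0% = no-compound wells and -100% = no-enzyme wells; nearly all actives have a fitted effect of over 25% in size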
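AmpC (5.3 nM in the dispensed reagent) in 20 mM phosphate pH 7.0 with 0.01% (detergent screen) or 0.0001% Triton X-100 was preincubated with compounds for 15 min at room temperature. Nitrocefin was then added from an 800 uM solution, and hydrolysis was followed at 480 nm.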
Sm TGR inh – blocks Schistosoma mansoni thioredoxin glutathione reductase. purified TGR, DTNB reduction, TNB absorbance 405 nm. 360,000 tested, 3% active. Q962Y6. Potency, µM (series often up to 114 µM), without a hit: at the top dose activity change, negative = inhibition, hits mostly inhibitors; further: on the % scale 0 is the no-effect control and ±100 the full control effect; nearly all actives have a fitted effect of over 60% in size
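Kinetic colorimetric format: TGR-catalysed, NADPH-driven DTNB reduction monitored via TNB absorbance. Enzyme dispensed at 20 nM; compound exposure 15 min at room temperature before reaction start.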
* marks the source's active call; other numbers are inactive results; ? = inconclusive; · = no result shown; [ ] = another dose, or the depositor's remark. This is a sample that favours compounds with a hit; in the whole collection about 12% have one here. Unless noted, the call rests on the fitted dose curve; in most records, active means well fitted curve in the direction sought with a large enough effect; inconclusive means small, poorly fitted or top-dose-only effect, or another doubt; inactive means no such curve, though single readings can be large; an effect the other way counts as inactive or inconclusive. Potency means the concentration at half of the fitted maximal effect.

SMILES	Pf growth 48h	Pf growth 96h	AmpC inh no detg	SARS PLpro yeast	AmpC detergent	Sm TGR inh
COc1ccc(C(C(=O)NC2CCCCC2)N(Cc2cccs2)C(=O)Cc2c[nH]c3ccccc23)cc1OC (stereo not drawn)	9.28µM*	?	40.5%	4.9%	-8.5%	0.3%
CCOc1ccc2[nH]c(=O)c(C(c3nnnn3C3CCCCC3)N3CCN(C)CC3)cc2c1 (stereo not drawn)	-10.0%	?	-12.8%	10.9%	-2.2%	?
O=[N+]([O-])c1ccc2ncnc(Nc3ccc4c(c3)OCCO4)c2c1	9.28µM*	?	-32.3%	1.8%	1.4%	-1.2%
N#CC1=C2SCN(c3ccccc3)CN2C(=O)CC1c1ccccc1Cl (stereo not drawn)	·	?	-42.6%	3.5%	-12.8%	22.4µM*
CCN(CC)C(=O)[C@H]1CC(CC(=O)NCCCn2ccnc2)C(=O)N2CCc3c([nH]c4ccc(OC)cc34)[C@]12C (stereo partly drawn)	·	·	25.9%	0.9%	·	·
Cc1ccccc1/C(N)=N/OC(=O)N1c2ccccc2Sc2ccccc21	?	10.4µM*	-46.4%	-32.6%	-2.2%	0.5%
Cc1ccc(NC(=O)CN2C(=O)N/C(=C/c3cc(C)n(-c4ccc(C(=O)O)cc4)c3C)C2=O)cc1	-18.8%	?	-19.3%	2.7%	-2.5%	44.7µM*
Cc1cccn2c(=O)c(C(=O)NCc3ccccc3Cl)c(O)nc12	·	·	·	·	26.7%	-2.6%
Cc1cccc(NC(=O)c2sc(NC(=O)c3ccco3)c(C#N)c2C)c1C	7.0%	?	-21.9%	-4.3%	-12.8%	7.1%
COC(=O)CNC(c1ccccc1Cl)c1cc(Br)ccc1NS(=O)(=O)c1ccc(C)cc1 (stereo not drawn)	3.29µM*	-10.4%	-14.8%	-20.4%	-4.6%	-2.8%
CC(C)N(Cc1nc2ccccc2c(=O)[nH]1)C(=O)c1ccc(NC(=O)CSc2nnnn2C)cc1	?	13.1µM*	-7.0%	2.1%	-15.9%	-1.2%
Cc1ccc(NC(=O)CSc2nc(N)cc(N)n2)cc1S(=O)(=O)N1CCOCC1	-5.7%	?	-12.3%	0.1%	3.2%	4.7%
C[C@]12C(=O)N(c3cccc(Cl)c3)C(=O)N1[C@H]1c3ccccc3OC[C@@H]1[C@H]2c1ccccc1	0.0%	10.4µM*	-27.9%	-2.3%	?	3.9%
Cc1cc(C)cc(NC(=O)N2CCCN(c3c(Cl)cncc3Cl)CC2)c1	?	?	-37.1%	-0.2%	-3.4%	2.3%
CCN(C(=O)CSc1nc2ccccc2nc1Cc1cccc(OC)c1)c1cccc(C)c1	·	·	·	·	21.3%	4.2%
O=CN1CCCN(C(=O)CC2C(=O)NCCN2Cc2cccc(Oc3ccccc3)c2)CC1 (stereo not drawn)	-3.6%	?	163.3%	-3.5%	3.3%	12.6µM*
COc1cccc(C2C=C(c3cccs3)Nc3ncnn32)c1OC (stereo not drawn)	-5.9%	·	-18.1%	-1.4%	?	?
Cc1cc(Nc2ccc(Cl)cc2)nc(N)n1	?	2.62µM*	-18.4%	1.0%	-10.3%	-30.1%
COC(=O)c1ccccc1S(=O)(=O)N1CCn2cccc2C1C (stereo not drawn)	?	-17.5%	-43.2%	-3.5%	-5.7%	?
NC(=O)c1ccccc1NC(=O)CN1CCN(Cc2ccc(Cl)cc2Cl)CC1	?	27.2%	59.2%	-3.4%	-8.6%	-14.4%
O=C(CCCOc1ccccc1)Nc1ccc2c(c1)OCCO2	99.6%	-3.6%	-33.1%	-6.7%	-11.0%	0.0%
O/C=c1\ccc2cccc3nc(C(F)(F)F)nc1c23	-2.0%	31.5%	12.6µM*	-0.1%	1.2%	3.16µM*
COc1ccc(NC(=O)c2cc3c(s2)CCC(C)C3)cc1S(=O)(=O)N1CCOCC1 (stereo not drawn)	?	7.38µM*	165.1%	-6.5%	4.7%	0.9%
CCCc1ccc2oc(C(=O)N(C)CCn3ccnc3C)c(C)c2c1	-0.6%	64.7%	59.4%	5.5%	-8.4%	5.1%
Cc1ccccc1Nc1nnc(-c2ccc(C(=O)NCCO)cc2)c2ccccc12	-21.3%	-0.2%	-17.4%	2.4%	-3.2%	-13.8%
